# High-throughput results from PubChem BioAssay.
# KDM5B inhibitor = blocks human KDM5B histone demethylase activity | Q9UGL1 | KDM5B demethylase, FDH-coupled NADH fluorescence (FDH is formaldehyde dehydrogenase) | Potency, µM (top dose mostly 57.7 µM), actives largely listed as inhibitors | 220,000 tested, 2.6% active; active = well fitted inhibition curve with a large enough effect; note: 0% is about no effect; nearly all actives have a fitted effect of over 70% in size
#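 qHTS format, multiple compound concentrations. Buffer 50 mM HEPES pH 7.5/0.01% Tween-20; 200 nM KDM5BΔAP final; 10 min compound preincubation; substrate-mix levels 12.5 µM peptide, 25 µM α-KG, 0.25 mM NAD⁺; 30 min RT; ΔRFU.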
# Numbers without * were called inactive; i = inactive. The sample as a whole holds a higher share of hits than the screen did. Potency is the fitted concentration of half-maximal effect.
SMILES,KDM5B inhibitor
COc1cc(CSc2c(C(C)C)cnc3c2c(=O)n(C)c(=O)n3C)cc(OC)c1,i
COc1ccc(CN2CCC[C@H]2c2nc(-c3ccnc(N4CCOCC4)c3)no2)cc1,31.6µM*
Fc1ccc(CNC(=S)NCc2ccccc2Br)cc1,i
CN(C)[C@@H]1C[C@@H](CO)N(Cc2cc(=O)n3c4c(cccc24)CCC3)C1,22.4µM*
O=C(Cc1cccc(F)c1)N(Cc1ccco1)C1CC1,i
COc1ccccc1N1CCN(C(=O)CNC(=O)c2ccc(Cl)cc2Cl)CC1,i
CC(=O)NC1(C)CCN(Cc2ccc(Nc3ccc(N4CCOCC4)c(F)c3)cc2)C1 (configuration not stated),i
O=C(Nc1ccccc1)C(c1ccccc1)N1CCN(C(=O)C2CC2)CC1 (configuration not stated),i
O=C(CCc1ccccc1)NC1CCN(c2ccccc2S(=O)(=O)C(F)(F)F)CC1,i
Cc1ccc(C(=O)c2sc(Nc3ccccc3)nc2N)c(C)c1,i
Cc1ccc(-n2cnc3cc(C(=O)NCCC4=CCCCC4)ccc32)c(C)c1,i
CCOc1nccn2c(-c3ccc(CNC(=O)Cn4cnnn4)cc3)cnc12,39.8µM*
CCOC(=O)N1CCC(N2CCc3nc(-c4ccc(Cl)cc4)[nH]c3C2)C1 (configuration not stated),22.4µM*
CC(=O)c1ccc(N2CCN(C(=O)CNC(=O)NCc3ccc(F)cc3)CC2)cc1,i
C[S+](=O)([O-])Nc1cccc(Nc2cnc3ccc(-c4cccc(CO)c4)nn23)c1,i
O=C(c1cc2cc([N+](=O)[O-])ccc2oc1=O)N1CCN(c2ccccc2)CC1,i
Cc1nc(CC(=O)NCc2ccccn2)cs1,i
CC(NC(=O)CCc1ncc(-c2ccc(Cl)cc2)o1)c1ccc(S(C)(=O)=O)cc1 (configuration not stated),i
O=C(NCc1ccccn1)c1ccc(C2CCCCC2)cc1,i
COc1cccc(C(=O)N[C@@H]2CN(S(C)(=O)=O)C[C@H]2CN(C)C)c1C,i
Cc1cc(C)c2c(=O)cc(C(=O)Nc3ccc(S(=O)(=O)Nc4nccc(C)n4)cc3)oc2c1,i
COc1cccc(CN2CCCCCCNC(=O)CC2c2ccccc2)c1 (configuration not stated),i
Cc1nc(N(C)C)ncc1C(=O)N[C@@H]1CCNC[C@H]1O,14.1µM*
Cc1ccc(NC(=O)c2sc(-n3nc(C)c(Cl)c3C)nc2C)c(C)c1,i
Cc1noc(C)c1-c1cc2c(cc(-c3ccccc3)n2C)c(N2CCOCC2)n1,22.4µM*
SMILES,KDM5B inhibitor
CCCN(CCC)c1ccc(C=O)cc1,i
CCn1c(C)ccc(C(=O)N[C@@H]2COCC[C@H]2Oc2ccccn2)c1=O,28.2µM*
COc1ccc(C(=O)NC2CCCN(CCc3ccccc3)C2)c(OC)n1 (configuration not stated),i
Cc1cccc(C(=O)N2C(C(=O)NC(C)c3ccccc3)COC23CCC(C)CC3)c1 (configuration not stated),i
Cc1ccc(C(=O)c2ccccc2C(=O)OCCCc2ccccc2)cc1C,i
CC(C)C(=O)N1Cc2ccccc2CC2(CCN(Cc3ccc(O)cc3)CC2)C1,i
O=C(CCc1conc1-c1cccc(F)c1)NCC1CC1,i
O=C(O)C1=NOC2CN(C(=O)c3ccc(C(F)(F)F)cc3)CC12 (configuration not stated),i
Cc1ncc(C(=O)NCc2ccc3[nH]c(-c4ccccc4F)c(C)c3c2)c(C)n1,20µM*
COCCNc1nc2cc(-c3nc(-c4cccnn4)no3)ccc2n1C,i
COc1ccc(C2/C(=C(\O)c3ccccc3)C(=O)C(=O)N2c2ccc(NC(C)=O)cc2)cc1 (configuration not stated),i
CC(Oc1ccc(C(F)(F)F)cc1)C(=O)NC1(C#N)CCCCC1 (configuration not stated),i
Cc1ccccc1-c1nc(-c2c(C)noc2C)cc2cc(CN(C)C)oc12,i
CCC(O)c1cc2n(n1)CCN(C(=O)CCc1cn3ccccc3n1)C2 (configuration not stated),11.2µM*
COC[C@@H]1CN(C(=O)c2cc3ccc(OC)cc3[nH]2)C[C@H]1C(N)=O,i
CN1CCC(NC2(Cc3cc(-c4ccccn4)on3)COC2)CC1,i
CCCCn1nc(C(=O)NCCC(=O)O)c2ccccc2c1=O,i
CN(C)C1CCN(c2ncc(C(C)(C)C(=O)O)c(N3CCOCC3)n2)C1 (configuration not stated),i
O=C(NCc1ccc(Cn2cncn2)cc1)c1ccccc1F,i
O=C(CSc1ccc2c(c1)OCCCO2)Nc1ccc2ccccc2c1,i
CCC1CCc2c(sc(NC(=O)/C=C/c3ccc(C(C)(C)C)cc3)c2C#N)C1 (configuration not stated),i
CCN1CCN(Cc2nc3c(c(=O)n(C)c(=O)n3C)n2CCOC)CC1,i
COc1ccccc1C(=O)N[C@H]1[C@H](O)[C@H](O)C[C@@H]1c1cccnc1,i
Cc1noc(-c2ccc3c(c2)OCO3)c1C(=O)NC(C)CCc1ccccc1 (configuration not stated),28.2µM*
CNC(=O)[C@@H]1CN(C(=O)c2cc3ccccc3[nH]2)C[C@H]1COC,i
Cc1cn2nc(C(=O)NCc3cccc(Cl)c3)cc2c(=O)[nH]1,i
FC(F)(F)c1ccc(Cl)c(N/N=C/c2cccc3ccccc23)c1,i
Cc1ccsc1C(=O)Nc1ccccc1SCc1ccccc1,i
